SMILES strings stand for the structures. Values joined by “and” are separate entries in the source; they are usually repeats but may differ in a detail not shown here. Equal values may be shown once. Among all 16,000 compounds or so, about 2,600 (16%) were called active. Not shown: some 20% with an inconclusive outcome. The call rests on the fitted dose curve; in most records, active means well fitted curve in the direction sought with a large enough effect; inconclusive means small, poorly fitted or top-dose-only effect, or effect the other way; inactive means no such curve, though single readings can be large or run the other way. A selection follows.
On the % scale 0 is the no-effect control and ±100 the full control effect.

For this assay, the target named is Cytochrome P450 2D6 (Homo sapiens) (UniProt P10635). The assay is described as follows: Cytochrome panel assay with activity outcomes. Particulars: recombinant CYP, pro-luciferin dealkylation, luminescence, p450-cyp2d6; series mostly up to 57.1 µM; activity, negative = inhibition: at the top concentration.
Chain of Cytochrome P450 2D6 (Homo sapiens) (P10635 whole entry, looked up): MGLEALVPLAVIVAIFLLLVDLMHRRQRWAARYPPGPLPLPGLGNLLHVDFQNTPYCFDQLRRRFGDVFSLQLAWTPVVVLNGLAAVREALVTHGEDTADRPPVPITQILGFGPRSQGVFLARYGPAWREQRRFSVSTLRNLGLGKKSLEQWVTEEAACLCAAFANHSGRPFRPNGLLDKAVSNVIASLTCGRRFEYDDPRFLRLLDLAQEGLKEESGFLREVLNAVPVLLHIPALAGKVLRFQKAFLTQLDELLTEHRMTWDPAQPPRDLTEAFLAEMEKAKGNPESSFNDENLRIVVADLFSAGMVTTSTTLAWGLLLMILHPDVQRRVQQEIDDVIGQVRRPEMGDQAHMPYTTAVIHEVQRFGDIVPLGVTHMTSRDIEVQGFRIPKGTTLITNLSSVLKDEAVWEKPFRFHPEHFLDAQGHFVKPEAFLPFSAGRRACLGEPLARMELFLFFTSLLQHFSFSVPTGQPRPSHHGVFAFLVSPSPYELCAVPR
As to `Cc1cnc(CNc2ncncc2-c2ccccc2C(F)(F)F)cn1`, the “activity, negative = inhibition” value is -18.3% (inactive). The same measure, in the same setting: the value for `CC(C)CC(=O)N[C@H](C(=O)N[C@H](C(=O)N[C@@H](CC(C)C)[C@H](O)CC(=O)N[C@@H](C)C(=O)N[C@@H](CC(C)C)[C@H](O)CC(=O)O)C(C)C)C(C)C` was 10.1% [at 25.6 µM] (inactive). Take `[N-]=[N+]=NC[C@@H]1O[C@@H](n2cnc3c(N)ncnc32)[C@@H]2O[C@@H]21`: the activity, negative = inhibition was 3.12% [at 11.4 µM] (inactive). Regarding `CC(C)Sc1cc(N2CCOCC2)nc(-c2ccc(Cl)cc2)n1`, the “activity, negative = inhibition” value was 10.4% (inactive). With `Cc1cnn(-c2cc(N/N=C/c3ccccc3)ncn2)c1`, the “activity, negative = inhibition” value is 6.87% (inactive).

Take `Cc1ccc(NC(=O)CN2C(=O)S/C(=C\c3cccn3C)C2=O)cc1`: the “activity, negative = inhibition” value was 22% (inactive). Still for that read-out and setting: to `CCCC(CCC)C(=O)NNc1cc(=O)c2c(=O)n(C)c(=O)n(C)c2[nH]1` belongs -14.7% (inactive); to `CCOC(=O)C(Sc1ncnc2c1sc1nc(N3CCOCC3)c3c(c12)CCCC3)c1ccccc1` (stereo unspecified), -2.46% (inactive). Still for that read-out and setting: to `C=CC[C@@H]1C=C[C@H](ON=C(C)C)[C@H](CO)O1` belongs 9.56% [at 11.4 µM] (inactive). Turning to `Cc1ccc(N(C(=O)C(F)(F)F)C(C(=O)NC2CCCCC2)c2cccs2)cc1C` (stereo unspecified), the “activity, negative = inhibition” value was -4.71% (inactive). For the compound `CSc1nc2nc3c(c(=O)n2[nH]1)CN(Cc1ccccc1)CC3`, the “activity, negative = inhibition” value was -6.12% (inactive). On the same count and under the same terms, to `COc1ccc(-n2c3c(c(=O)[nH]c2=O)C(C(F)(F)F)(C(F)(F)F)N=C(CC(C)C)N3)cc1` belongs 12.1% (inactive). On the same count and under the same terms, the value for `CC(C)NC(=O)c1ccc(-c2cccc(C(F)(F)F)c2)o1` was -3.7% (inactive); that for `Cn1c(=O)c2c(nc(Cl)n2Cc2ccc(Cl)c(Cl)c2)n(C)c1=O` was -24.9% (inactive). As for `CCN(CC)C(=O)C1=C(C)NC(=S)NC1c1cn(-c2ccccc2)nc1-c1ccc(Cl)cc1` (stereo unspecified), the “activity, negative = inhibition” value was -7.39% (inactive). As for `O=C(CN(Cc1ccccc1Cl)C(=O)c1ccc(CN2CCOCC2)o1)NCC1CCCO1` (stereo unspecified), the concentration at half-maximal activity (AC50) is 7080 nM (active).

Turning to `COc1ccccc1C(=O)O/N=C1/CCCc2c1ccc(OC)c2[N+](=O)[O-]`, the “activity, negative = inhibition” value was 3.73% (inactive). Same read-out and setting: to `O=C(c1cccc(F)c1)N1CCC2(CCCN(c3ccccc3)C2)CC1` belongs -3.85% (inactive). Still for that read-out and setting: the value for `CCNc1ncc2nc(-c3ccc(OC)cc3)c(=O)n(CCOC)c2n1` was 0.671% (inactive). On to `COc1ccccc1CN1CCCC2(CCN(S(C)(=O)=O)CC2)C1`, for which the AC50 was 63.1 nM (active).

`COc1ccccc1CN1CCC2(CC1)CCN(S(C)(=O)=O)CC2`: the half-maximal activity concentration (AC50) was 20 nM (active). The same measure, in the same setting: to `COc1ccccc1CN1CC[C@@]2(CCCN(S(C)(=O)=O)C2)C1` belongs 316 nM (active). Take `C#CCCCO/N=C1/C[C@@H](O)[C@@H](O)[C@@H]2[C@H]3C(=O)N(c4ccc(F)cc4F)C(=O)[C@@H]3CC[C@@H]12`: the activity, negative = inhibition was 8.28% [at 11.4 µM] (inactive). The same measure, in the same setting: the value for `CC1Cc2ccccc2N1C(=O)Cn1cc([N+](=O)[O-])cn1` (stereo unspecified) was -4.04% (inactive); that for `COC(=O)C/C=C\[C@H](C)[C@H](CO)NS(=O)(=O)c1ccc(C)cc1` was -10.6% [at 11.4 µM] (inactive).

With `CCn1c(CCCc2nc3c([nH]2)c(=O)n(C)c(=O)n3C)nc2c1c(=O)n(C)c(=O)n2C`, the activity, negative = inhibition is 8.15% [at 11.4 µM] (inactive).

As to `N#CC(C#N)=NNc1ccc2cn[nH]c2c1`, the activity, negative = inhibition is -16.6% [at 11.4 µM] (inactive). Turning to `C/C(CC(=O)NCc1ccco1)=N\NC(=O)Cc1cccc2ccccc12`, the “activity, negative = inhibition” value was -5.5% (inactive). Consider `O=S(=O)(c1ccccc1)N1CCC[C@@]2(CCN(Cc3nccs3)C2)C1`, for which the AC50 was 2510 nM (active). For `COc1ccc2c(c1)OC1=C(C(=O)CCC1)C2C1=C(O)CCCC1=O` (stereo unspecified), the “activity, negative = inhibition” value was -11.1% (inactive). As for `COCCn1c(=O)c(-c2cn(C)c3ccccc23)nc2cnc(Oc3ccccc3)nc21`, the AC50 result is “inactive”. For `c1csc(CNc2ccnc(-c3ccoc3)n2)c1`, the concentration at half-maximal activity (AC50) is 3160 nM (active).

As to `C#CCSc1nnc(-c2sc(-c3ccccc3)nc2C)n1C`, the AC50 was 6310 nM (active).

As to `COCCNc1nc(-c2ccc(C(=O)N(C)C)cc2)nc2ccccc12`, the “activity, negative = inhibition” value was -9.46% (inactive). Still for that read-out and setting: the value for `COc1ccc(/C=C(/C#N)C(=O)NC2CCCCC2)cc1Br` was 13.5% (inactive); that for `CC(C)CN(CC(C)C)C1=N/C(=C\c2ccco2)C(=O)N1c1ccccc1` was 7.31% (inactive).

Consider `COc1ccc2nc(N)sc2c1`, for which the “activity, negative = inhibition” value is -5.21% (inactive). Consider `Cc1cc(=O)oc(C)c1C(=O)NCc1ccccc1`, for which the “activity, negative = inhibition” value is -2.69% (inactive). Same read-out and setting: the value for `Cc1noc(C)c1-c1cncnc1Nc1ccccc1` was -7.49% (inactive). Regarding `COc1ccccc1CN1CC[C@@]2(CCCN(S(=O)(=O)c3ccccc3)C2)C1`, the half-maximal activity concentration (AC50) is 10 nM (active). `CCn1c(=O)cc(OCC(=O)Nc2cccnc2)c2ccccc21`: the concentration at half-maximal activity (AC50) was 6310 nM (active).

As for `CCCC(=O)N1c2ccccc2C(N(C(C)=O)c2ccccc2)CC1C` (stereo unspecified), the “activity, negative = inhibition” value is -4.05% (inactive). On the same count and under the same terms, the value for `Oc1ccccc1CNn1cnnc1` was 17.8% (inactive); that for `Cn1c(CCNC(=O)c2ccccc2Cl)n[nH]c1=S` was -4.47% (inactive). With `Cc1cc(N)c2ccccc2[n+]1CCCCCCCCCC[n+]1c(C)cc(N)c2ccccc21`, the half-maximal activity concentration (AC50) was 10 µM (active) and 15.8 µM (active). Regarding `N[C@@H](C(=O)O)[C@H](CC(=O)O)c1ccc(Cl)cc1`, the concentration at half-maximal activity (AC50) is 2510 nM (active). On to `CCc1ccc2[nH]c(O)c(N=Nc3nc(-c4ccccc4)cs3)c2c1`, for which the “activity, negative = inhibition” value was -11.2% (inactive). On to `Cn1c(=S)c2[nH]c(SCc3cccnc3)nc2n(C)c1=O`, for which the activity, negative = inhibition was 14% [at 11.4 µM] (inactive). Regarding `N#CC(C#N)=CNCCN1CCN(C=C(C#N)C#N)CC1`, the activity, negative = inhibition is 5.03% [at 11.4 µM] (inactive). `NC(=O)NCc1ccc(Cl)cc1`: the “activity, negative = inhibition” value is -19.7% (inactive).

`c1cncc(-c2nccc(NCc3cccs3)n2)c1`: the concentration at half-maximal activity (AC50) was 631 nM (active). On the same count and under the same terms, the value for `CN(C)c1ccc(-c2nccc(NCc3cccs3)n2)cc1` was 126 nM (active). Consider `CN(C)c1ncc2nc(-c3cccs3)c(=O)n(Cc3cccs3)c2n1`, for which the “activity, negative = inhibition” value is 2.06% (inactive).

In the case of `Cc1cc(=O)c2ccccc2[nH]1`, the “activity, negative = inhibition” value was 15.9% (inactive). The same measure, in the same setting: the value for `O=c1[nH]c(SCc2cccc([N+](=O)[O-])c2)nc2nc[nH]c12` was 10.7% [at 11.4 µM] (inactive).

For `COc1ccccc1CN1CCC2(CC1)CCN(S(=O)(=O)c1ccccc1)CC2`, the AC50 is 158 nM (active).

As for `c1ccc(CNc2ccnc(-c3ccoc3)n2)cc1`, the AC50 was 20000 nM (active). For `CN(C)CN1C(=O)S/C(=C2/C(=O)N(CN(C)C)c3ccccc32)C1=O`, the activity, negative = inhibition was -3.13% [at 11.4 µM] (inactive).

With `Cc1ccc(-c2ccc(CCC(=O)O)n2CC2CCCO2)cc1` (stereo unspecified), the “activity, negative = inhibition” value was -24.3% (inactive). The same measure, in the same setting: the value for `O=C(/C=C\c1ccccc1)c1ccccc1O` was -5.64% [at 11.4 µM] (inactive). Still for that read-out and setting: to `Clc1ccccc1C(Nc1cnccn1)Nc1cnccn1` belongs 10.1% [at 11.4 µM] (inactive).

A word on the AC50: it is the midpoint of the concentration-response curve, whichever way the signal moves.
